Data from the supplement of paper PMC6897291.
Where a name gives a salt, the structure may show the parent alone.

Each compound was assayed on U-2932 (assay: growth inhibition by drug plus 177Lu-lilotomab satetraxetan (1 - RLU/untreated control) (fraction); higher = stronger inhibition). Settings: 10 nM; time (day): 4; 177Lu-lilotomab satetraxetan 1 ug/ml.
Summary of the method: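 Growth inhibition was calculated from RealTime-Glo RLU against untreated no-drug wells. Values equal 1 − RLU/mean of 48 untreated no-drug wells per plate, read daily from day 3 after 1 h at 37°C. RIVA and U-2932 cells, with or without 18 h pretreatment by a radiolabelled anti-CD37 antibody conjugate (~600 MBq/mg; 0.5 µg/ml RIVA, 1 µg/ml U-2932), were washed and plated at 3,000 cells/well on compound-printed plates at 10/100 nM (RIVA) or 10/1,000 nM (U-2932).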

Row | SMILES | growth inhibition by drug plus 177Lu-lilotomab satetraxetan
1 | COc1ccc(S(=O)(=O)Nc2cccnc2Nc2ccc(O)cc2)cc1 | 0.0116
2 | C[C@]12CCC(=O)C=C1CC[C@@H]1[C@@H]2[C@@H](O)C[C@@]2(C)[C@H]1CC[C@]2(O)C(=O)CO [Hydrocortisone (Cortisol)] | 0.0897
3 | COc1cc(OC2CCN(C)CC2)ccc1Nc1ncc2c(n1)n(C1CCCC1)c(=O)n2C | -0.0366
4 | Nc1nc(F)nc2c1ncn2[C@@H]1O[C@H](CO)[C@@H](O)[C@@H]1O [Fludarabine (Fludara)] | 0.0769
5 | Nc1nc(Nc2ccc(S(N)(=O)=O)cc2)nn1C(=O)c1c(F)cccc1F | 0.07
6 | Nc1ncn([C@@H]2O[C@H](CO)[C@@H](O)[C@H]2O)c(=O)n1 [Azacitidine (Vidaza)] | -0.0484
7 | COc1cc2nccc(Oc3ccc(NC(=O)NC4CC4)c(Cl)c3)c2cc1C(N)=O [E7080 (Lenvatinib)] | -0.0346
8 | Nc1ccn([C@@H]2O[C@H](CO)[C@@H](O)[C@@H]2O)c(=O)n1 [Cytarabine] | 0.00463
9 | Nc1cccc2c1C(=O)N(C1CCC(=O)NC1=O)C2=O (stereo not drawn) [Pomalidomide] | 0.034
10 | CN(C)c1nc(N(C)C)nc(N(C)C)n1 [Altretamine (Hexalen)] | -0.0735
11 | Cc1[nH]c(/C=C2\C(=O)Nc3ccc(S(=O)(=O)N(C)c4cccc(Cl)c4)cc32)c(C)c1C(=O)N1CCN(C)CC1 | 0.0537
12 | O=C(O[C@@H]1Cc2c(O)cc(O)cc2O[C@@H]1c1cc(O)c(O)c(O)c1)c1cc(O)c(O)c(O)c1 [(-)-Epigallocatechin gallate] | 0.00037
13 | CCc1c2c(nc3ccc(OC(=O)N4CCC(N5CCCCC5)CC4)cc13)-c1cc3c(c(=O)n1C2)COC(=O)[C@]3(O)CC [Irinotecan HCl Trihydrate (Campto)] | 0.04
14 | S=C(NCc1ccc2c(c1)OCO2)N1CCN(c2ncnc3c2oc2ccccc23)CC1 [Amuvatinib (MP-470)] | 0.101
15 | COc1ccc2c3n(c(=NC(=O)c4cccnc4)nc2c1OC)CCN3 | 0.066
16 | C#Cc1cccc(Nc2ncnc3cc(OCCOC)c(OCCOC)cc23)c1 [Erlotinib HCl] | 0.2
17 | Cc1ccc(-c2cc(C(F)(F)F)nn2-c2ccc(S(N)(=O)=O)cc2)cc1 [Celecoxib] | -0.0256
18 | N#CC[C@H](C1CCCC1)n1cc(-c2ncnc3[nH]ccc23)cn1 | 0.0333
19 | CCc1cncnc1N1CCN(Cc2nc3ccc(C(F)(F)F)cc3[nH]2)CC1 | 0.0254

Row | SMILES | growth inhibition by drug plus 177Lu-lilotomab satetraxetan
20 | CCN(CC)C(=S)SSC(=S)N(CC)CC [Disulfiram (Antabuse)] | 0.0295
21 | CC(C)[C@H](C(=O)Nc1ccc(C(=O)NO)cc1)c1ccccc1 | 0.0315
22 | CC(=O)O[C@]1(C(C)=O)CC[C@H]2[C@@H]3C=C(C)C4=CC(=O)CC[C@]4(C)[C@H]3CC[C@@]21C [Megestrol Acetate] | 0.104
23 | COc1cc2ncnc(Nc3cccc(Br)c3)c2cc1OC | -0.00153
24 | N#Cc1ccc(C(c2ccc(C#N)cc2)n2cncn2)cc1 [Letrozole] | -0.0795
25 | CC(=O)c1c(C)c2cnc(Nc3ccc(N4CCNCC4)cn3)nc2n(C2CCCC2)c1=O | 0.0266
26 | COc1cccc2c1C(=O)c1c(O)c3c(c(O)c1C2=O)C[C@@](O)(C(=O)CO)C[C@@H]3O[C@H]1C[C@H](N)[C@H](O)[C@H](C)O1 [Doxorubicin (Adriamycin)] | 0.492
27 | CC(C)(C)c1[nH]cnc1/C=c1\[nH]c(=O)/c(=C/c2ccccc2)[nH]c1=O [NPI-2358 (Plinabulin)] | 0.123
28 | COc1cc(Nc2ncc3c(n2)-c2ccc(Cl)cc2C(c2c(F)cccc2OC)=NC3)ccc1C(=O)O [MLN8237 (Alisertib)] | 0.0562
29 | O=c1[nH]cc(F)c(=O)[nH]1 [Adrucil (Fluorouracil)] | 0.00352
30 | CC(C)c1ccc(Cn2ccc3c4c(N)nc(NC5CC5)nc4ccc32)cc1 | 0.196
31 | CC/C(=C(\c1ccccc1)c1ccc(OCCN(C)C)cc1)c1ccccc1 [Tamoxifen Citrate (Nolvadex)] | 0.126
32 | Cn1cc(C2=C(c3ccc(Cl)cc3Cl)C(=O)NC2=O)c2ccccc21 | 0.00483
33 | c1ccc(-c2nn3c(c2-c2ccnc4cc(OCCN5CCOCC5)ccc24)CCC3)nc1 | 0.0692
34 | O=C(NCCS(=O)(=O)c1ccc(C(F)(F)F)cn1)c1ccc(Cl)cc1 | 0.0392
35 | Cc1ccc(S(=O)(=O)C=CC#N)cc1 | 0.0303
36 | CCC1=C[C@@H]2CN(C1)Cc1c([nH]c3ccccc13)[C@@](C(=O)OC)(c1cc3c(cc1OC)N(C)[C@H]1[C@@](O)(C(=O)OC)[C@H](OC(C)=O)[C@]4(CC)C=CCN5CC[C@]31[C@@H]54)C2 [Vinorelbine (Navelbine)] | 0.544
37 | Cc1cc(Nc2cc(N3CCN(C)CC3)nc(/C=C/c3ccccc3)n2)n[nH]1 | -0.0973
38 | CN(N=O)C(=O)N[C@@H](C=O)[C@@H](O)[C@H](O)[C@H](O)CO [Streptozotocin (Zanosar)] | -0.0512
